Assay results reported in PubChem BioAssay AID2717 (Broad Institute, 2010).
“And” between values parts separate entries of the source, which are not always exact repeats. Equal values may be shown once. The campaign covered roughly 300,000 compounds. About 3,200 (1.1%) were called active. Shown is part of a subset that was picked to be rich in actives. A number with no mark means an inactive call. Rule as the data show it: active = inhibition above about 75%; inconclusive = no clear call, values can overlap the other calls; inactive = below that; tested in HMLE shEcad cells.

test: cancer stem cell viability inhibitors, primary screen, luminescence (AID 2717); settings: cancer stem cell-like cells viability, at 7.5 µM, stronger effect = higher value

Structure (SMILES)	inhibition
Cc1ccc2c(c1)C1C[N+](C)(CC(=O)c3ccccc3)CCC1N2C(=O)c1ccccc1Cl (stereo not drawn)	-11.4%
CCCCn1c(SCC(=O)NCC2CCCO2)nc2ccc(N3CCOCC3)cc2c1=O (stereo not drawn)	34.5%
COc1cccc(-c2cc3nc4c(c(N5CCC6(CC5)OCCO6)n3n2)CCCC4)c1	90.5% (active)
O=C1N[C@H](Cc2c[nH]c3ccccc23)COC(=O)[C@H](Cc2ccc(F)cc2)C/C=C\C[C@H]1CC(=O)N(CCO)Cc1ccccc1	36.2%
CC(=O)c1cccc(OCC(=O)OCC(=O)Nc2cc(S(=O)(=O)N3CCCCC3)ccc2C)c1	2.55%
CN(CC(=O)NCCc1ccc(S(N)(=O)=O)cc1)CC(=O)Nc1ccc(Cl)cc1	-12.5%
Cc1cccc(N=C2NN=C(c3c[nH]c4ccccc34)CS2)c1	80% (active)
O=C1c2ccccc2NC(c2ccc(-c3cccc(Cl)c3)o2)N1O (stereo not drawn)	85.5% (active)
Cc1ccnc(SCC(=O)Nc2cccc(S(=O)(=O)N3CCOCC3)c2)n1	-13%
COc1ccc(C2(c3ccc(OC)cc3)NC(=O)N(CC(=O)Nc3cc(C)on3)C2=O)cc1	-19.5%
CCOc1ncccc1C(=O)Nc1ccc2c(c1)OCCO2	-12.8%
CCCCNc1c(-c2cccc(Sc3ccc(OC)cc3)c2)nc2ccccn12	78% (active)
CCCC(CNC(=O)COC(=O)C1=NNC(=O)CC1)c1ccc(Cl)cc1Cl (stereo not drawn)	-14.7%
CCCC(=O)Nc1nc2ccc(NC(=O)c3cccnc3)cc2s1	47.6%
Cc1ccc(CC(=O)Nc2ccc(OC(F)F)c(Cl)c2)cc1C	33.3%
Cc1ccc(-c2nc3ccccc3[nH]2)cc1NC(=O)c1sc2ccccc2c1Cl	6.88%
CCOC(=O)N1CCN(C(=O)COCc2cc(-c3ccc4c(c3)OCO4)on2)CC1	-12.8%
Cc1ccc(CCC(=O)Nc2ncc(Cc3cc(Cl)ccc3Cl)s2)o1	86.2% (active)
COc1cccc2sc(Nc3nc(C)c(C(C)=O)s3)nc12	17.8%
c1ccc(-c2ccc(OCCN3CCOCC3)cc2)cc1	5.72%
COc1cc([N+](=O)[O-])ccc1NC(=O)COC(=O)CCOc1ccc(C)cc1	18.1%
Cc1nnc(N/N=C/C2CC=CCC2)[nH]c1=O (stereo not drawn)	9.52%

Structure (SMILES)	inhibition
CCc1ccc(-c2nn(-c3ccccc3)cc2CSC(=N)N)cc1	118% (active)
COc1ccc(-c2cc(C(F)(F)F)nc(S(C)(=O)=O)n2)cc1OC	94.1% (active)
O=C(CC1NCCNC1=O)Nc1ccc(Oc2ccccc2)cc1 (stereo not drawn)	52.9%
CCOC(=O)CCCCCC(=O)Nc1ccc2c(c1)CC(=O)N([C@@H](C)CO)C[C@H](C)[C@@H](CN(C)Cc1ccccc1)O2	-7.75%
COc1cc(OC)cc(-c2c(-c3ccc(F)cc3)c3cc(-c4ccc5cc[nH]c5c4)ccc3n2C)c1	14.4%
Cc1ccc(C(=O)/C=C/Nc2ccc(S(=O)(=O)Nc3onc(C)c3C)cc2)cc1	6.82%
CCOC(=O)c1c(-c2ccccc2)oc2cc(Br)c(O)cc12	47.8%
CC(=O)Nc1ccc(N2C(=O)C3C4C=CC(CC4)C3C2=O)cc1 (stereo not drawn)	5.09%
NC(=O)CC(NC(=O)Cc1ccc(Br)cc1)c1ccc(NC2CC3CCC2C3)c([N+](=O)[O-])c1 (stereo not drawn)	85% (active)
OC(COc1cccc2ccccc12)CN1CCN(c2ccccn2)CC1 (stereo not drawn)	-5.87%
O=[N+]([O-])c1cc(S(=O)(=O)NCCc2ccccn2)ccc1Cl	-19.2%
C[C@H]1COC(=O)[C@H](CC(=O)OC(C)(C)C)C/C=C\C[C@@H](CC(=O)N[C@H](CO)Cc2ccccc2)C(=O)N1	-29.3%
C=CCC[C@@H](Cc1ccc(F)cc1)C(=O)OC[C@@H](C)NC(=O)[C@H](CC=C)CC(=O)N(CCO)Cc1ccccc1	-1.95%
CC[C@]1(O)CC2CN(CCc3c([nH]c4ccccc34)[C@@](C(=O)OC)(c3cc4c(cc3OC)N(C=O)[C@H]3[C@@](O)(C(=O)OC)[C@H](OC(C)=O)[C@]5(CC)C=CCN6CC[C@]43[C@@H]65)C2)C1 (stereo partly drawn)	62.5%
COc1ccc(-c2nc3cnccn3c2NC(C)(C)CC(C)(C)C)cc1O	0.145%
CC(=O)c1ccc(NC(=O)CSc2nc3ccccc3c(=O)n2CCCN2CCOCC2)cc1	-2.25%
Cc1ccc(NC(=O)c2ccc(Cl)nc2)cc1S(=O)(=O)N1CCOCC1	33.6%
O=C(NCCC1=CCCCC1)c1ccc(-n2cncn2)cc1	-10.8%
Cc1cccc(C)c1Nc1nnc(SCC(=O)NCCCN2CCCC2=O)s1	-7.62%
CC(CNC(=O)Cn1cnc2c(OCc3ccccc3)ncnc21)c1ccccc1 (stereo not drawn)	-8.55%
CCN(CC)c1ccc(/C=N/NC(=O)CNC(=O)c2cccnc2)cc1	-7.16%
CN(C(=O)COC(=O)Cc1ccccc1[N+](=O)[O-])C1CCS(=O)(=O)C1 (stereo not drawn)	-16.1%

Structure (SMILES)	inhibition
COc1ccccc1C1=CC(=O)CCC1	-22.3%
CCN1CCN(CCNC(=O)c2ccc3c(c2)NC(=O)/C(=C\c2ccc(OC)c(OC)c2)S3)CC1	12.1%
CC(C)c1ccc2c(c1)c(SC(C)(C)C)c(CC(C)(C)C(=O)O)n2Cc1ccc(Cl)cc1	104% (active) and 102% (active)
CC(OC(=O)/C=C/c1ccccc1)C(=O)Nc1ccc(C(N)=O)cc1 (stereo not drawn)	-9.55%
COc1ccc2c(c1OC)C(=O)OC2Nc1nc(-c2ccccc2)cs1 (stereo not drawn)	126% (active)
O=C1c2cccc3cc(Br)cc(c23)C(=O)N1Nc1ccccc1	6.61%
COc1cc(C#Cc2ccc3cc(CCCO)oc(=O)c3c2)cc(OC)c1	11.5%
Cc1ccc(/C=N/NC(=O)COc2ccccc2-c2ccccc2)cc1	114% (active)
CCC(CC)C(=O)N1CCN(c2cccc(C)c2C)CC1	-11.5%
O=C(NCCN1CCOCC1)c1ccc(/C=C2\Sc3ccccc3N(Cc3ccc(F)cc3)C2=O)cc1	33.7%
CC/C(=N\NC(=S)NC(C)C)c1ccc(OC(F)F)cc1	2.7%
CCc1ccc(NC(=O)COC(=O)c2cccs2)cc1	-11.1%
COc1ccc(-c2c(C#Cc3ccsc3)c3cc(-c4ccc(CN5CCOCC5)cc4)ccc3n2C)cc1	31.2%
COc1cccc(CNC(=O)CCCC(=O)Nc2cccc([N+](=O)[O-])c2)c1	-9.18%
COC(=O)c1ccc(/C=C/c2c(-c3ccc(OC)cc3)sc3ccccc23)cc1	120% (active)
CC(C)Cn1c(SCC(=O)Nc2ccc(Cl)cc2F)nc(O)cc1=O	-7.16%
O=C(CCc1ccccc1)Nc1ncc([N+](=O)[O-])s1	23.5%
COc1ccc(NC(=O)COC(=O)c2ccc(NS(=O)(=O)/C=C/c3ccccc3)cc2)cc1	-2.32%
CC(=O)Nc1ccc(C(=O)/C=C/c2ccc[nH]2)cc1	-8.94%
COc1ccc(C(=O)N2CCN(c3ccc(C(C)=O)cc3F)CC2)cc1S(=O)(=O)NC1CC1	1.55%
O=C(OCC(=O)N1CCN(C(=O)c2ccco2)CC1)c1c(Cl)cccc1Cl	-3.78%
CCC(=O)NC(Nc1nc2ccc(C)cc2s1)(C(=O)OC)C(F)(F)F (stereo not drawn)	6%

Structure (SMILES)	inhibition
Oc1c(CN2CCN(c3ccc(F)cc3)CC2)cc(Cl)c2cccnc12	138% (active)
O=C(O)c1ccc(Cn2c(=S)[nH]c3cc(Cl)ccc3c2=O)cc1	-3.92%
O=C(c1ccccc1)N1N=C(c2ccccc2O)CC1c1ccc(Br)cc1 (stereo not drawn)	8.94%
COc1ccc(-c2csc(-c3cccs3)n2)cc1OC	11.3%
Cc1ccc(C)c(NC(=S)NNC(=S)Nc2ccc(C(C)C)cc2)c1	102% (active)
COc1ccc(CCNC(=O)CSc2nc3[nH]ncc3c(=O)n2-c2cccc(C(F)(F)F)c2)cc1OC	-2.41%
CC(=O)Oc1ccccc1C(=O)Nc1ncc([N+](=O)[O-])s1	76.2% (active)
O=C(/C=C/Sc1ncn[nH]1)c1ccc(Cl)cc1	112% (active)
O=C(CC1SCCNC1=O)Nc1ccc(Cl)c(Cl)c1 (stereo not drawn)	-15.9%
CCCc1cc(-c2nc(-c3ccc(C)cc3)cs2)ccn1	101% (active)
O=C(N=C1SC2CS(=O)(=O)CC2N1c1ccccc1)c1ccccc1 (stereo not drawn)	-9.26%
O=C(N/N=C/c1cccc([N+](=O)[O-])c1)c1ccncc1	0.983%
COc1cc(OC)cc(C(=O)N[C@H](C(=O)NNC(=O)c2ccc(Br)cc2)C(C)C)c1	-10.3%
O=C(O)CC1=C(Nc2ccccc2)C(=O)N(c2ccccc2)C1c1ccc(Cl)cc1 (stereo not drawn)	9.27%
O=C(CCNC(=O)c1ccc(Br)cc1)NCC(c1ccco1)N1CCCCC1 (stereo not drawn)	-10.9%
CCCCC(=O)Nc1ccc(C(=O)Nc2cc(C(F)(F)F)ccc2Cl)cc1	5.17%
CCc1nc2sc(C(=O)O)c(N)c2c2c1CCCC2	5.22%
COc1ccccc1CNC(=O)COC(=O)c1cccs1	18.5%
CN(Cc1ccc(F)cc1)C(=O)CN1C(=O)c2ccccc2S1(=O)=O	1.87%
CCOC(=O)C1=C(NC(=S)NC(=O)c2ccccc2)c2ccccc2CC1(C)C	3.23%
COc1ccccc1NC(=O)/C=C/C(=O)O	0.627%
Cc1oc2c(F)c(F)c(F)c(F)c2c1S(=O)(=O)Nc1cccc(C(F)(F)F)c1	97.3% (active)
